Compound activity: PubChem BioAssay, several laboratories
Measles CPE = protection of cells from measles virus; Measles virus-infected cells, CPE protection, absorbance; protection (pct of control), % at 4 µM; 1.5% of 140,000 active; in the data active means protection mostly above about 24%, no sharp cut-off; inactive means mostly below about 26%
CYP2C9 inh = blocks human cytochrome P450 2C9; P11712; CYP2C9 Supersomes, luciferin-H conversion, luminescence; inhibition, % at 5 µM; 20% of 96,000 active; AID 777;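 active means blocking of liver enzyme CYP2C9 beyond about 50% at 5 µM, limit read from the data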
CYP2C9 act = CYP2C9 (human) activation; 1.4% of 96,000 active; activation factor at 5 µM; P11712; recombinant CYP2C9, luciferin-H conversion, luminescence; hits give high values; factor 1 = untreated enzyme, 0 = blocked;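 active means activation factor of 2 or more for CYP2C9 at a 5 µM dose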;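 further: 0 = sulfaphenazole-blocked wells and 1 = vehicle-only wells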
CYP2C19 act = activators of human cytochrome P450 2C19. P33261. recombinant CYP2C19, luciferin-H EGE luminescence; hits give high values; 0 = fully inhibited enzyme, 1 = untreated enzyme. activation factor at 5 µM. 96,000 tested, under 10 active. AID 1025;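 active means activation factor of at least 2 at 5 µM in the primary screen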;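 further: 0 = wells with 2.5 mM tranylcypromine and 1 = vehicle-only wells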
Target sequence (P33261 whole entry, looked up): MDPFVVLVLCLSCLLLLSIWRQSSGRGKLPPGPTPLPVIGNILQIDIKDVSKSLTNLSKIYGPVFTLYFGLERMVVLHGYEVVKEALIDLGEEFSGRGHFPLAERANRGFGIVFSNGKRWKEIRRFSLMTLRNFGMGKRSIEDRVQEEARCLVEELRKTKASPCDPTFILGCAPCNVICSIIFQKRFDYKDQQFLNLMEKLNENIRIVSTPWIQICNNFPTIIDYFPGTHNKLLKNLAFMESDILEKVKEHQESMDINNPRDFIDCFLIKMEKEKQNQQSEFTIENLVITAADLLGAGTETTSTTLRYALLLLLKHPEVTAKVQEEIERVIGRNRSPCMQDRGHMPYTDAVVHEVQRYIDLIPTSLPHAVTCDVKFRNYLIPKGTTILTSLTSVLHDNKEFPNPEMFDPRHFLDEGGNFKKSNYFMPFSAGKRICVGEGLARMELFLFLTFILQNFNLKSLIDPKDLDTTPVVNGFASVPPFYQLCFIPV
CYP2C19 inhib = human CYP2C19 inhibition | AID 778 | 21% of 96,000 active | CYP2C19 Supersomes, luciferin-H EGE luminescence, 30 min | inhibition, % at 5 µM | P33261;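 active means CYP2C19 inhibition above a set limit at 5 µM in the primary screen, cut at about 50% in these data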;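 further: plate controls were negative control wells for no effect and 2.5 mM tranylcypromine positive control for full effect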
Starred values were filed as active, the others as inactive. Hits are enriched below; roughly 22% of the tested compounds scored in any of these assays.

COc1cccc2cc(C(=O)N3CCN(c4ncccn4)CC3)c(=O)oc12 was read as Measles CPE 18.2, CYP2C9 inh -16.5, CYP2C9 act 1.2, CYP2C19 act 1.1 and CYP2C19 inhib -8.0.
Screening COc1ccc2[nH]c(=O)c(CN(C3CCCCC3)C(c3nnnn3Cc3ccco3)C(C)C)cc2c1 (centres undefined) returned Measles CPE 12.1, CYP2C9 inh 95.0*, CYP2C9 act 0.1, CYP2C19 act 0.4 and CYP2C19 inhib 59.9*.
Screening CCOC(=O)Cn1c(=O)oc2cc(S(=O)(=O)Nc3ccc(N(CC)CC)cc3C)ccc21 returned Measles CPE 20.7, CYP2C9 inh 61.2*, CYP2C9 act 0.4, CYP2C19 act 0.3 and CYP2C19 inhib 66.7*.
COc1ccccc1OCC(=O)c1[nH]c(C)c(C(C)=O)c1C was read as Measles CPE 8.0, CYP2C9 inh 11.4, CYP2C9 act 0.9, CYP2C19 act 0.6 and CYP2C19 inhib 35.2.
CN1CCC(N(C)C(=O)CCc2nc3ccccc3c(=O)[nH]2)CC1 was read as Measles CPE 5.0, CYP2C9 inh -7.4, CYP2C9 act 1.1, CYP2C19 act 1.1 and CYP2C19 inhib -10.7.
Screening COC(=O)C1=C(O)/C(=C\c2ccc(O)c(OC)c2)N=C1C returned Measles CPE 7.5, CYP2C9 inh 23.4, CYP2C9 act 0.8, CYP2C19 act 0.8 and CYP2C19 inhib 15.0.
For COc1ccc(-c2nn(CC(=O)Nc3ccc(Cl)c(Cl)c3)c(=O)c3ccccc23)cc1 the results were Measles CPE 19.5, CYP2C9 inh 87.2*, CYP2C9 act 0.1, CYP2C19 act 0.7 and CYP2C19 inhib 33.3.
Screening Cn1c(NC(=O)c2cc(Br)ccc2Cl)cc(=O)n(C)c1=O returned Measles CPE 10.5, CYP2C9 inh 28.9, CYP2C9 act 0.7, CYP2C19 act 0.4 and CYP2C19 inhib 59.4*.
Cc1ccccc1C(=O)Nc1ccc2c(c1)OCO2 was read as Measles CPE 16.7, CYP2C9 inh 37.5, CYP2C9 act 0.6, CYP2C19 act 0.2 and CYP2C19 inhib 84.0*.
CCc1cccc(NC(=O)CSc2nc3c(c(=O)[nH]2)CCCC3)c1 was read as Measles CPE 5.8.
COc1ccccc1NC(=S)NNC(=O)c1nn(C)cc1Cl was read as Measles CPE 4.2, CYP2C9 inh 7.2, CYP2C9 act 0.9, CYP2C19 act 0.4 and CYP2C19 inhib 56.7*.
Screening O=C(Nc1ccc2c(c1)OCO2)C1CCN(S(=O)(=O)c2cccc3cccnc23)CC1 returned Measles CPE 3.2, CYP2C9 inh -179.2, CYP2C9 act 2.8*, CYP2C19 act 0.7 and CYP2C19 inhib 31.8.
Screening CCOC(=O)N1CCN(S(=O)(=O)c2ccc(C(=O)Nc3nc4ccc(F)cc4s3)cc2)CC1 returned Measles CPE 2.1, CYP2C9 inh 64.5*, CYP2C9 act 0.4, CYP2C19 act 0.8 and CYP2C19 inhib 21.8.
Screening Cc1ccc(C(C)C)c(OCC(=O)OCc2c(C)noc2C)c1 returned Measles CPE 6.0, CYP2C9 inh 38.4, CYP2C9 act 0.6, CYP2C19 act 0.9 and CYP2C19 inhib 9.1.
`CCCc1cc(C(=O)NCc2cccnc2)no1` gave Measles CPE 7.4, CYP2C9 inh 14.6, CYP2C9 act 0.9, CYP2C19 act 0.4 and CYP2C19 inhib 59.3*.
Screening CCCCOC(=O)c1cc(=O)[nH]c2ccccc12 returned Measles CPE 5.3, CYP2C9 inh 7.2, CYP2C9 act 0.9, CYP2C19 act 0.7 and CYP2C19 inhib 25.3.
CCN(CC)C(=S)SCC(=O)NC12CC3CC(CC(C3)C1)C2 was read as Measles CPE 1.7.
`CC(C)Cn1c(C(C)C)nc([N+](=O)[O-])c1S(=O)(=O)c1ccc(F)cc1` gave Measles CPE 26.1, CYP2C9 inh 13.1, CYP2C9 act 0.9, CYP2C19 act 0.3 and CYP2C19 inhib 66.4*.
`CCN(CC)S(=O)(=O)c1ccc(N2CCOCC2)c(NS(=O)(=O)c2cc(C(C)(C)C)ccc2C)c1` gave Measles CPE 7.2.
`CN1CCN(c2nc(-c3ccccc3)cc(C(F)(F)F)n2)CC1` gave Measles CPE 12.0, CYP2C9 inh -10.1, CYP2C9 act 1.1, CYP2C19 act 0.5 and CYP2C19 inhib 50.0*.
`Cc1nnc(-n2cnc3ccccc32)c2ccccc12` gave Measles CPE 13.1, CYP2C9 inh -10.8, CYP2C9 act 1.1, CYP2C19 act 1 and CYP2C19 inhib -3.9.
O=C(/C=C\Nc1ccccn1)c1ccc(Cl)cc1 was read as Measles CPE 3.3, CYP2C9 inh -23.6, CYP2C9 act 1.2, CYP2C19 act 0.8 and CYP2C19 inhib 24.0.
`N#Cc1ccc2ccn(CC(=O)NCc3ccccc3)c2c1` gave Measles CPE 8.5, CYP2C9 inh 58.9*, CYP2C9 act 0.4, CYP2C19 act 0.1 and CYP2C19 inhib 87.0*.
`CCOC(=O)Nc1sc(C)c(C)c1C(N)=O` gave Measles CPE 14.1.
Screening Cc1ccc(OC(C)C(=O)N2CCCc3ccccc32)cc1 (centres undefined) returned Measles CPE 5.6, CYP2C9 inh 44.2, CYP2C9 act 0.6, CYP2C19 act 0.5 and CYP2C19 inhib 54.5*.
Cc1c(Br)c([N+](=O)[O-])nn1C(C)C(=O)N1CCCc2ccccc21 (centres undefined) was read as Measles CPE 16.1, CYP2C9 inh 41.0, CYP2C9 act 0.6, CYP2C19 act 0.4 and CYP2C19 inhib 58.1*.
Screening COc1ccc(CNC(=O)CN(Cc2ccc(Cl)cc2)S(=O)(=O)c2ccccc2)cc1 returned Measles CPE 2.9, CYP2C9 inh 34.4, CYP2C9 act 0.7, CYP2C19 act 0.6 and CYP2C19 inhib 42.1.
`c1ccc(-c2noc(CN3CCN(c4ccccc4)CC3)n2)cc1` gave Measles CPE 14.0, CYP2C9 inh 44.6, CYP2C9 act 0.6, CYP2C19 act 0.3 and CYP2C19 inhib 71.1*.
For O=C(O)c1cccc(CSc2nnc(-c3ccco3)o2)c1 the results were Measles CPE 20.9, CYP2C9 inh -7.5, CYP2C9 act 1.1, CYP2C19 act 1.1 and CYP2C19 inhib -5.1.
Screening Cc1ccc(Cl)cc1N1CCN(C(=O)Cc2cn(C)c3ccccc23)CC1 returned Measles CPE 13.7, CYP2C9 inh -26.4, CYP2C9 act 1.3, CYP2C19 act 0.5 and CYP2C19 inhib 52.8*.
`COC(=O)c1cccc(NC(=O)c2ccc3c(c2)C(=O)N(CC2CCCO2)C3=O)c1` (centres undefined) gave Measles CPE 7.6, CYP2C9 inh 31.4, CYP2C9 act 0.7, CYP2C19 act 0.7 and CYP2C19 inhib 34.6.
For COc1ccc(C(=O)Nc2cccc(-c3nnc(-c4ccco4)o3)c2)cc1 the results were Measles CPE 15.6, CYP2C9 inh 59.7*, CYP2C9 act 0.4, CYP2C19 act 0.6 and CYP2C19 inhib 41.7.
`Cc1ccc(S(=O)(=O)N2CCOCC2)cc1NC(=O)COC(=O)C1COc2ccccc2O1` (centres undefined) gave Measles CPE 13.0.
Screening CC(C)Oc1ccccc1-c1nc(SCC(=O)O)n[nH]1 returned Measles CPE 3.5, CYP2C9 inh -6.8, CYP2C9 act 1.1, CYP2C19 act 1 and CYP2C19 inhib -1.5.
